# Values joined by “and” are separate entries in the source; they are usually repeats but may differ in a detail not shown here. Equal values may be shown once. Inconclusive results are not listed. A call without a number means that no potency is given here. More than one record can exist for a structure, and the calls need not agree. Active and inactive are the calls of the source. Unless noted, the call rests on the fitted dose curve; in most records, active means well fitted curve in the direction sought with a large enough effect in the repeat runs; inconclusive means weak or mixed curves; inactive means no such curve, though single readings can be large; an effect the other way counts as inactive or inconclusive.
# Legend:
# [1] = qHTS assay to identify small molecule agonists of the estrogen receptor alpha (ER-alpha) signaling pathway in the presence of an antagonist - cell viability counter screen (AID 1259386);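 further: cells exposed to compounds for 22 h at 37 °C before the viability read; nearly all actives have a fitted effect of over 30% in size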; further: potency means the concentration at half of the fitted maximal effect; on activity change, negative = cytotoxicity: series mostly up to about 92 µM
# Method in brief: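 The test measures whether compounds kill ER-alpha reporter cells (VM7Luc4E2) under antagonist co-treatment (ICI-182,780, 10.0nM). Fluorescence from CellTiter-Fluor is read after a 22hr exposure.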
# [2] = target: Progesterone receptor (Homo sapiens) (UniProt P06401); assay: qHTS assay to identify small molecule agonists of the progesterone receptor (PR) signaling pathway (AID 1346784; calls by dose curve; further: nearly all actives have a fitted effect of over 30% in size; further: potency means the concentration at half of the fitted maximal effect)
# Method in brief: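 Beta-lactamase reporter read-out: after 16 hr compound treatment at 37C and a further 2 hr at room temperature with LiveBLAzer B/G FRET substrate, fluorescence was measured in PR-UAS-bla HEK 293T cells grown in 2% charcoal-stripped serum.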
# [3] = target: Progesterone receptor (Homo sapiens) (UniProt P06401); assay: qHTS assay to identify small molecule antagonists of the progesterone receptor (PR) signaling pathway (AID 1346795; active means well fitted inhibition curve with a large enough effect in the signal ratio in the repeat runs, not every such curve was filed as active; the % refers to the signal ratio; further: potency means the concentration at half of the fitted maximal effect)
# Method in brief: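 Read-out is fluorescence from the LiveBLAzer B/G FRET substrate, cleaved by a UAS-controlled beta-lactamase in PR-UAS-bla HEK293T cells after 16 hr exposure to compound plus 1 nM promegestone (final), followed by 2 hr at room temperature.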
# [4] = qHTS assay to identify small molecule antagonists of the progesterone receptor (PR) signaling pathway - cell viability counter screen (AID 1346798); further: nearly all actives have a fitted effect of over 50% in size; further: potency means the concentration at half of the fitted maximal effect;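 on activity change, negative = cytotoxicity: HEK293T PR-UAS-bla cells stimulated with the agonist R5020; series mostly up to about 92 µM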
# Method in brief: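 HEK293T PR-UAS-bla, 2% charcoal-stripped FBS; 4 hr pre-plate; cpd + R5020, 16 h 37C; LiveBLAzer read first; then CellTiter-Glo 30 min RT, luminescence.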
# [5] = qHTS assay to identify small molecule agonists of the progesterone receptor (PR) signaling pathway - cell viability counter screen (AID 1346799; calls by dose curve; further: nearly all actives have a fitted effect of over 45% in size; further: potency means the concentration at half of the fitted maximal effect)
# Method in brief: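 Luminescence from CellTiter-Glo, added after the beta-lactamase FRET read in the same wells, gave cytotoxicity in PR-UAS-bla HEK293T cells treated with compounds for 16 hr at 37C.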
# [6] = qHTS assay to identify small molecule antagonists of the TGF-beta/Smad signaling pathway - cell viability counter screen (AID 1346824); further: nearly all actives have a fitted effect of over 50% in size
# Method in brief: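 SBE-bla HEK 293T cells were plated overnight at 37 C, then given compounds in DMSO plus TGF-beta1 (added as 0.25 ng/mL solution) for 5 hr. After the bla read, CellTiter-Glo was added to the same wells and luminescence read after 30 min at room temperature.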
# [7] = qHTS assay to identify small molecule agonists of the TGF-beta/Smad signaling pathway - cell viability counter screen (AID 1346829); further: top concentration of the series differs between compounds; nearly all actives have a fitted effect of over 45% in size
# Method in brief: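 CellTiter-Glo luminescence readout; SBE-bla HEK 293T cells, overnight plating, compound 5 hr at 37 C/5% CO2, then bla substrate 2 hr RT, then CellTiter-Glo 30 min RT.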
# [8] = qHTS assay to identify small molecule agonists of the TGF-beta/Smad signaling pathway (AID 1346859; active means well fitted activation curve with a large enough effect in the signal ratio in the repeat runs, not every such curve was filed as active; the % refers to the signal ratio; further: series mostly up to about 77 µM)
# Method in brief: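 SBE-bla HEK 293T, 4,000 cells/well, plated o/n; cpd in DMSO, 5 hr, 37 C/5% CO2; B/G FRET substrate 2 hr RT; ex 405, em 460/530 nm.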
# [9] = target: Thyrotropin-releasing hormone receptor (Homo sapiens) (UniProt P34981); assay: qHTS assay to identify small molecule antagonists of the thyrotropin-releasing hormone receptor (TRHR) signaling pathway (AID 1346877; active means well fitted inhibition curve with a large enough effect in the repeat runs, not every such curve was filed as active; further: series mostly up to about 51 µM)
# Method in brief: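 Overnight-plated (18 h, 37 °C) HEK293 cells expressing TRHR were dye-loaded 2 h, treated with compound, then stimulated with TRH at 1 nM final. Fluorescence intensity was captured every second for 3 min.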
# [10] = target: Thyrotropin-releasing hormone receptor (Homo sapiens) (UniProt P34981); assay: qHTS assay to identify small molecule agonists of the thyrotropin-releasing hormone receptor (TRHR) signaling pathway (AID 1346891; calls by dose curve; further: series mostly up to about 58 µM)
# Method in brief: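 Intracellular calcium rise, read as fluorescence every second for 3 min, served as the agonist signal in dye-loaded HEK293 cells expressing TRHR; each compound ran at 15 concentrations in triplicate.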
# Thyrotropin-releasing hormone receptor (Homo sapiens), sequence (P34981 whole entry, looked up): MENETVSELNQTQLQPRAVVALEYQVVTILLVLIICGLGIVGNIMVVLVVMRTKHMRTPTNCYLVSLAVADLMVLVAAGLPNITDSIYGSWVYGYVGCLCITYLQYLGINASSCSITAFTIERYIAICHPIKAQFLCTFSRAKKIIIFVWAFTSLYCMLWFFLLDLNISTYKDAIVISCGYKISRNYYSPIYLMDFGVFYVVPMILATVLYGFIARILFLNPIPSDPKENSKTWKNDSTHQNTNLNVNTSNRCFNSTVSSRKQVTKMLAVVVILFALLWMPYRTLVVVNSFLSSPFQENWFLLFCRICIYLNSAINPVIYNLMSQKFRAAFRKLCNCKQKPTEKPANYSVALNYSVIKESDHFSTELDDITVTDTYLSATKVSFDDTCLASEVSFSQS
# Progesterone receptor (Homo sapiens), sequence (P06401 whole entry, looked up): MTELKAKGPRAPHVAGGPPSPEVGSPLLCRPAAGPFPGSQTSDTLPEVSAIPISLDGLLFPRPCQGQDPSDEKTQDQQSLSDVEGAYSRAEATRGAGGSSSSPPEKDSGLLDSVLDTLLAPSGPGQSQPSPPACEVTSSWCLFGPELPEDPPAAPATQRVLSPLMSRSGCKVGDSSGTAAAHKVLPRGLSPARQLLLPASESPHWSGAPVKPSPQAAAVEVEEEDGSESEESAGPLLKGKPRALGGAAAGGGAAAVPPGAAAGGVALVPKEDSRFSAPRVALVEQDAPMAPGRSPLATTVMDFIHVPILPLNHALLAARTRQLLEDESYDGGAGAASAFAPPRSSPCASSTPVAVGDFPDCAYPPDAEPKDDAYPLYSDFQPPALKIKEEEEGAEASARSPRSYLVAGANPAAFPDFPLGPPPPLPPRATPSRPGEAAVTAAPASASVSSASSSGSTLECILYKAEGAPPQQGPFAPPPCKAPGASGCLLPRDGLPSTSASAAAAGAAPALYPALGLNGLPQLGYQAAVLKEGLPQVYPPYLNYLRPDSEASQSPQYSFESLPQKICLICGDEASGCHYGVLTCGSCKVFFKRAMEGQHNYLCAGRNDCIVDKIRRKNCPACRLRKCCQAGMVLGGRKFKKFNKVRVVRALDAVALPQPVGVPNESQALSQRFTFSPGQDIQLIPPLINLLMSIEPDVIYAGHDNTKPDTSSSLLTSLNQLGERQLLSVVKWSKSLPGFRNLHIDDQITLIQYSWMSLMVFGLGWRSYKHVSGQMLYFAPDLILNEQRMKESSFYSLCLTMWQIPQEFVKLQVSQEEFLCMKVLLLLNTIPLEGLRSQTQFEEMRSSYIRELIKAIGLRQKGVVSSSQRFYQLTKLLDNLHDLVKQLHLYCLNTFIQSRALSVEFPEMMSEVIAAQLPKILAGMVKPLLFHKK
Structure (SMILES),Potency [1],Potency [2],Potency [3],Potency [4],Potency [5],Potency [6],Potency [7],outcome [8],Potency [9],Potency [10],activation [2],"activity change, negative = cytotoxicity [4]"
CN(C)CCN(Cc1cccs1)c1ccccn1,inactive,inactive,inactive,inactive,inactive,inactive,inactive,inactive,,,,
NC=O,inactive,inactive,inactive,inactive,inactive,inactive,inactive,inactive,,,,
O=CCCCC=O,inactive,inactive,inactive,inactive,inactive,inactive,inactive,inactive,inactive,inactive,,
CCCCOCCOCCO,inactive,inactive,inactive,inactive,inactive,inactive,inactive,inactive,,,,
CCCCOCCOCCOCCO,inactive,inactive,inactive,inactive,inactive,inactive,inactive,inactive,inactive,inactive,,
CCCCNS(=O)(=O)c1ccccc1,inactive,inactive,inactive,inactive,inactive,inactive,inactive,inactive,inactive,inactive,,
Cc1cccc(C(=O)O)c1,inactive,inactive,inactive,inactive,inactive,inactive,inactive,inactive,,,,
O=C(Nc1ccc([N+](=O)[O-])cc1Cl)c1cc(Cl)ccc1O,1.37 µM (active) and 1.3 µM (active),,30.6 µM (active),30.6 µM (active),,,,,,,2.96% [at 19 µM] (inactive),-2.12% [at 18.9 µM] (inactive)
OC[C@H]1O[C@@H]2O[C@H]3[C@H](O)[C@@H](O)[C@@H](O[C@H]4[C@H](O)[C@@H](O)[C@@H](O[C@H]5[C@H](O)[C@@H](O)[C@@H](O[C@H]6[C@H](O)[C@@H](O)[C@@H](O[C@H]7[C@H](O)[C@@H](O)[C@@H](O[C@H]8[C@H](O)[C@@H](O)[C@@H](O[C@H]1[C@H](O)[C@H]2O)O[C@@H]8CO)O[C@@H]7CO)O[C@@H]6CO)O[C@@H]5CO)O[C@@H]4CO)O[C@@H]3CO,inactive,inactive,inactive,inactive,24.4 µM (active) and inactive,inactive,inactive,inactive,inactive,inactive,,
COC(=O)c1ccccc1,inactive,inactive,inactive,inactive,inactive,inactive,inactive,inactive,inactive,inactive,,
CCC(C)(O)CCCC(C)C (stereo not drawn),inactive,inactive,inactive,inactive,inactive,inactive,inactive,inactive,,,,
O=C(OCc1ccccc1)c1ccccc1O,inactive,inactive,inactive,inactive,inactive,inactive,inactive,inactive,inactive,inactive,,
COc1ccccc1/C=C/C=O,inactive,inactive,inactive,inactive,inactive,inactive,inactive,inactive,,,,
CCCCCCCCCCCO,inactive,inactive,inactive,inactive,inactive,inactive,inactive,inactive,,,,
CN1C(C(=O)Nc2ccccn2)=C(O)c2ccccc2S1(=O)=O,inactive,inactive,inactive,inactive,inactive,inactive,inactive,inactive,inactive,inactive,,
Cc1ccc(C)c(O)c1C,inactive,inactive,inactive,inactive,inactive,inactive,inactive,inactive,inactive,inactive,,
O=c1oc(=O)c2cc3c(=O)oc(=O)c3cc12,inactive,inactive,inactive,inactive,inactive,inactive,inactive,inactive,inactive,inactive,,
OC(CCl)CCl,inactive,inactive,inactive,inactive,inactive,inactive,inactive,inactive,,,,
COC(C)COC(C)COC(C)CO (stereo not drawn),inactive,inactive,inactive,inactive,inactive,inactive,inactive,inactive,inactive,inactive,,
c1ccc2c(c1)Oc1ccccc1S2,inactive,inactive,inactive,inactive,inactive,inactive,inactive,inactive,inactive,inactive,,
CCCCC(CC)COC(=O)c1ccc(N(C)C)cc1 (stereo not drawn),inactive,inactive,inactive,inactive,inactive,inactive,inactive,inactive,,,,
O=P(O)(O)O,inactive,inactive,inactive,inactive,inactive,inactive,inactive,inactive,inactive,inactive,,
c1ccc2c(c1)c1cccc3ccc4cccc2c4c31,inactive,inactive,inactive,inactive,inactive,inactive,inactive,inactive,inactive,inactive,,
CCC(C)CO (stereo not drawn),inactive,inactive,inactive,inactive,inactive,inactive,inactive,inactive,,,,
C=C(C)C(=O)OCCOC(=O)C(=C)C,inactive,inactive,inactive,inactive,inactive,inactive,inactive,inactive,inactive,inactive,,

Structure (SMILES),Potency [1],Potency [2],Potency [3],Potency [4],Potency [5],Potency [6],Potency [7],outcome [8],Potency [9],Potency [10],activation [2],"activity change, negative = cytotoxicity [4]"
c1ccc(Nc2ccccc2)cc1,inactive,inactive,48.5 µM (active) and inactive,inactive,inactive,inactive,inactive,inactive,,,,
CC(C)=CCCC(C)CCO (stereo not drawn),inactive,inactive,inactive,inactive,inactive,inactive,inactive,inactive,inactive,inactive,,
CC(=O)CC/C=C(\C)CCC=C(C)C,inactive,inactive,inactive,inactive,inactive,inactive,inactive,inactive,inactive,inactive,,
OC1CCCCCCCCCCC1,inactive,inactive,inactive,inactive,inactive,inactive,inactive,inactive,inactive,inactive,,
c1ccc2cc(Nc3ccc(Nc4ccc5ccccc5c4)cc3)ccc2c1,inactive,inactive,inactive,inactive,inactive,inactive,inactive,inactive,inactive,inactive,,
Clc1nc(Cl)c(Cl)c(Cl)c1Cl,inactive,inactive,inactive,inactive,inactive,inactive,inactive,inactive,,,,
CCCCCCCCCC(=O)OC,inactive,inactive,inactive,inactive,inactive,inactive,inactive,inactive,inactive,inactive,,
c1ccncc1,inactive,inactive,inactive,inactive,inactive,inactive,inactive,inactive,inactive,inactive,,
Cc1ncc[nH]1,inactive,inactive,inactive,inactive,inactive,inactive,inactive,inactive,,,,
CCC(C)c1ccccc1O (stereo not drawn),inactive,inactive,inactive,inactive,inactive,inactive,inactive,inactive,inactive,inactive,,
Cn1cnc([N+](=O)[O-])c1Sc1ncnc2nc[nH]c12,inactive,inactive,inactive,inactive,3.83 µM (active) and inactive,inactive,inactive,inactive,inactive,inactive,,
COc1ccc(OC)c(C(O)CNC(=O)CN)c1 (stereo not drawn),inactive,inactive,inactive,inactive,inactive,inactive,inactive,inactive,,,,
C=CC(C)(CCC=C(C)C)OC(C)=O (stereo not drawn),inactive,inactive,inactive,inactive,inactive,inactive,inactive,inactive,inactive,inactive,,
O=Cc1ccccc1O,inactive,inactive,inactive,inactive,inactive,inactive,inactive,inactive,inactive,inactive,,
CCC(C)OC(=O)c1ccc(O)cc1 (stereo not drawn),inactive,inactive,48.9 µM (active) and 54.5 µM (active),inactive,inactive,,inactive,inactive,inactive,inactive,,
C/C=C/C(=O)O,inactive,inactive,inactive,inactive,inactive,inactive,inactive,inactive,inactive,inactive,,
O=C(c1ccccc1)c1ccccc1O,inactive,inactive,inactive,inactive,inactive,inactive,inactive,inactive,inactive,inactive,,
Nc1ccc(S(=O)(=O)Nc2cnc3ccccc3n2)cc1,inactive,inactive,inactive,inactive,inactive,,inactive,inactive,,,,
C[C@]12CC[C@H]3[C@@H](CCC4=CC(=O)CC[C@@]43C)[C@@H]1CC[C@@H]2C(=O)CO,inactive,0.237 µM (active),inactive,inactive,,inactive,inactive,inactive,inactive,inactive,,
O=S(=O)(O)c1ccc(O)cc1,inactive,inactive,inactive,inactive,inactive,,inactive,inactive,,,,
c1cc(-c2ccncc2)ccn1,inactive,inactive,inactive,inactive,inactive,,inactive,inactive,inactive,inactive,,
O=CCc1ccccc1,inactive,inactive,inactive,inactive,inactive,,inactive,inactive,inactive,inactive,,
Cc1ccc2c(n1)Oc1ccc(C(C)C(=O)OCC(=O)N(C)C)cc1C2 (stereo not drawn),inactive,inactive,inactive,inactive,inactive,,inactive,inactive,inactive,inactive,,
Nc1ncnc2nc[nH]c12,inactive,inactive,inactive,inactive,inactive,,inactive,inactive,,,,

# Reference: PubChem BioAssay (Tox21)
